# Data reported in the supplement of paper PMC9177965.
# Tested on: HT29 RNF43 G659fs (RNF43 659mut, CRISPR-edited)
# Assay: cell viability activity relative to DMSO (negative = inhibition); higher = more viable cells (less growth inhibition)
# Settings: 5 µM; 96 h
# Method: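 Broad Repurposing Library primary screen at a single dose of 5 uM. HT29 sg-Ctrl and HT29 RNF43 G659fs CRISPR-edited isogenic cells were seeded at 2500 cells/well in 384-well plates in duplicate and treated for 96 h. Viability was read by CellTiter-Glo and reported as % activity relative to DMSO, with MG132 as the positive control (negative = growth inhibition).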
row,SMILES,cell viability activity
1,c1cc(-c2cnn3cc(-c4ccc(N5CCNCC5)cc4)cnc23)c2cccnc2c1,-97.7%
2,CN(C)/N=N/c1[nH]cnc1C(N)=O,-31.5%
3,Cc1ccccc1N(C)C(=O)c1ccc([S+]([O-])c2nccs2)c([N+](=O)[O-])c1 (stereo not given),-49.2%
4,CCN(c1cc(C#CCN2CCOCC2)cc(C(=O)NCc2c(C)cc(C)[nH]c2=O)c1C)[C@H]1CC[C@H](N(C)CCOC)CC1,-37.5%
5,CC(C)C[C@H](NC(=O)CNC(=O)c1cc(Cl)ccc1Cl)B(O)O,-94.3%
6,C/C(=N\NC(=S)N1CCC1)c1ccccn1,-82.2%
7,O=C(O)c1ccc[n+]([O-])c1,-66%
8,Nc1ncnc2c1c(-c1cnc3[nH]ccc3c1)nn2C1CCCC1,-84.8%
9,CCCCCCCCCCCCCCCC[N+](C)(C)Cc1ccccc1,-46.6%
10,C#CCC(Cc1cnc2nc(N)nc(N)c2n1)c1ccc(C(=O)N[C@@H](CCC(=O)O)C(=O)O)cc1 (stereo not given in full),-68.9%
11,CC[C@@H]1C(=O)N(C)c2cnc(Nc3ccc(C(=O)NC4CCN(C)CC4)cc3OC)nc2N1C1CCCC1,-83.2%
12,NC(=NC1C2CC3CC(C2)CC1C3)Nc1ccc(I)cc1 (stereo not given),-49.5%
13,O=C(/C=C\n1cnc(-c2cc(C(F)(F)F)cc(C(F)(F)F)c2)n1)N1CC(F)(F)C1,-72.2%
14,COc1cc(N2CCC(N3CCN(C)CC3)CC2)ccc1Nc1ncc(Cl)c(Nc2ccccc2S(=O)(=O)C(C)C)n1,-53.9%
15,Cc1nc(=O)c2cc(CN(C)c3ccc(C(=O)N[C@@H](CCC(=O)O)C(=O)O)s3)ccc2[nH]1,-60.2%
16,COC(=O)[C@H]1[C@H]2C[C@@H]3c4[nH]c5cc(OC)ccc5c4CCN3C[C@H]2C[C@@H](OC(=O)c2cc(OC)c(OC)c(OC)c2)[C@@H]1OC,-26.1%
17,Cc1cccc(-c2[nH]c(C(C)(C)C)nc2-c2ccc3c(c2)OCO3)n1,-79.2%
18,Cc1ccc(C(=O)Nc2ccc(CN3CCN(C)CC3)c(C(F)(F)F)c2)cc1C#Cc1cnc2cccnn12,-86.7%
19,Clc1ccc(NN=C(c2ccccc2)c2ccccn2)nc1,-70.7%
20,O=C1NC(=O)[C@@H](c2cn3c4c(cccc24)CCC3)[C@@H]1c1c[nH]c2ccccc12,-50.8%

row,SMILES,cell viability activity
1,Cn1cc(-c2[nH]c3cc(NC(=O)[C@H](N)C4CCCCC4)cc4c3c2C=NNC4=O)cn1,-54.9%
2,CC(C)(C#N)c1ccc(N2C(=O)OCc3cnc4ccc(-c5cnc6ccccc6c5)cc4c32)cc1,-30.7%
3,O=C(NC1CCN(CCCCC2(C(=O)NCC(F)(F)F)c3ccccc3-c3ccccc32)CC1)c1ccccc1-c1ccc(C(F)(F)F)cc1,-95.7%
4,C[C@@H]1CC[C@@]2(NC1)O[C@H]1C[C@H]3[C@@H]4CC=C5C[C@@H](O[C@@H]6O[C@H](CO)[C@@H](O[C@@H]7O[C@@H](C)[C@H](O)[C@@H](O)[C@H]7O)[C@H](O)[C@H]6O[C@@H]6O[C@@H](C)[C@H](O)[C@@H](O)[C@H]6O)CC[C@]5(C)[C@H]4CC[C@]3(C)[C@H]1[C@@H]2C,-94%
5,O=C1C(Cl)=C(NCCN2CCOCC2)C(=O)c2ncccc21,-46.3%
6,CN1CCN(CCCN2c3ccccc3Sc3ccc(C(F)(F)F)cc32)CC1,-34.4%
7,CN(C)c1ccc(C(=C2C=CC(=[N+](C)C)C=C2)c2ccc(N(C)C)cc2)cc1,-96.3%
8,CCOc1cc2ncc(C#N)c(Nc3ccc(F)c(Cl)c3)c2cc1NC(=O)/C=C/CN(C)C,-77.4%
9,COc1ccc(-c2nc(N3CCOCC3)c3sc(CN(C)c4ncc(C(=O)NO)cn4)cc3n2)cn1,-94.5%
10,CCN(CC)CCNC(=O)c1ccc(NC(C)=O)cc1,-53.2%
11,CCc1c2c(nc3ccc(O)cc13)-c1cc3c(c(=O)n1C2)COC(=O)[C@]3(O)CC,-84%
12,CCCCCCCC/C=C/CCCCCCCC(=O)OC[C@H]1O[C@@H](n2ccc(N)nc2=O)C(F)(F)[C@@H]1O,-42%
13,Nc1nc2[nH]cnc2c(=S)[nH]1,-81.6%
14,C[C@H]1O[C@@H](O[C@H]2[C@@H](O)C[C@H](O[C@H]3[C@@H](O)C[C@H](O[C@H]4CC[C@@]5(C)[C@H](CC[C@@H]6[C@@H]5CC[C@]5(C)[C@@H](C7=CC(=O)OC7)CC[C@]65O)C4)O[C@@H]3C)O[C@@H]2C)C[C@H](O)[C@@H]1O,-92.2%
15,CN(C)CCOc1ccc(/C(=C(/CCCl)c2ccccc2)c2ccccc2)cc1,-85.2%
16,Cc1nc(NC(=O)N2CCC[C@H]2C(N)=O)sc1-c1ccnc(C(C)(C)C(F)(F)F)c1,-49.8%
17,Nc1nc(Cl)nc2c1ncn2[C@@H]1O[C@H](CO)[C@@H](O)[C@@H]1F,-30.3%
18,Cc1ccc(C(=O)Nc2ccc(Oc3cc4cnn(C)c4cc3-c3cn[nH]c3)c(F)c2)c(=O)n1-c1ccc(F)cc1,-41.5%
19,Cc1ccc(C(=O)Nc2ccc(CN3CCN(C)CC3)c(C(F)(F)F)c2)cc1C#Cc1cnc2[nH]ncc2c1,-96.2%
20,COc1ccc2[nH]c(C(=O)c3ccccc3)cc2c1,-61.7%
